SMILES strings stand for the structures. Several values for one entry are separate records, joined by “and”; a condition that tells them apart may be missing. Equal entries are not always repeated. Activity calls are given as the source filed them.

The nature of assay [1]: anti-His antibody binders, primary screen, artefact control for SMM control protein annotation, biochemical, small-molecule microarray, 635 nm fluorescence (AID 1128).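 Also: score merges feature fluorescence with signal-to-noise for each printed compound spot.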 The following applies: anti-His Alexa647 antibody binding, higher = more signal.
In assay [2] the test system is Human papillomavirus type 1a E7 protein (residues 1-88). Nature of the assay: HPV1a E7 small-molecule binders, primary screen, biochemical, small-molecule microarray, residues 1-88, 635 nm (AID 1129). As to conditions: small-molecule microarray binding, fluorescence 635 nm; higher = more signal.
Assay [3] deals with Focal adhesion kinase 1 (Homo sapiens) (UniProt Q05397). Nature of the assay: small-molecule microarray binders of FAK, primary screen, biochemical, 635/667 nm fluorescence, BSA, DTT (AID 1130).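 Also: composite of spot emission at 667 nm and signal to noise over triplicate slides.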 As to conditions: PTK2 binding, 635 nm fluorescence, higher = more signal.
Focal adhesion kinase 1 (Homo sapiens), sequence (Q05397 whole entry, looked up): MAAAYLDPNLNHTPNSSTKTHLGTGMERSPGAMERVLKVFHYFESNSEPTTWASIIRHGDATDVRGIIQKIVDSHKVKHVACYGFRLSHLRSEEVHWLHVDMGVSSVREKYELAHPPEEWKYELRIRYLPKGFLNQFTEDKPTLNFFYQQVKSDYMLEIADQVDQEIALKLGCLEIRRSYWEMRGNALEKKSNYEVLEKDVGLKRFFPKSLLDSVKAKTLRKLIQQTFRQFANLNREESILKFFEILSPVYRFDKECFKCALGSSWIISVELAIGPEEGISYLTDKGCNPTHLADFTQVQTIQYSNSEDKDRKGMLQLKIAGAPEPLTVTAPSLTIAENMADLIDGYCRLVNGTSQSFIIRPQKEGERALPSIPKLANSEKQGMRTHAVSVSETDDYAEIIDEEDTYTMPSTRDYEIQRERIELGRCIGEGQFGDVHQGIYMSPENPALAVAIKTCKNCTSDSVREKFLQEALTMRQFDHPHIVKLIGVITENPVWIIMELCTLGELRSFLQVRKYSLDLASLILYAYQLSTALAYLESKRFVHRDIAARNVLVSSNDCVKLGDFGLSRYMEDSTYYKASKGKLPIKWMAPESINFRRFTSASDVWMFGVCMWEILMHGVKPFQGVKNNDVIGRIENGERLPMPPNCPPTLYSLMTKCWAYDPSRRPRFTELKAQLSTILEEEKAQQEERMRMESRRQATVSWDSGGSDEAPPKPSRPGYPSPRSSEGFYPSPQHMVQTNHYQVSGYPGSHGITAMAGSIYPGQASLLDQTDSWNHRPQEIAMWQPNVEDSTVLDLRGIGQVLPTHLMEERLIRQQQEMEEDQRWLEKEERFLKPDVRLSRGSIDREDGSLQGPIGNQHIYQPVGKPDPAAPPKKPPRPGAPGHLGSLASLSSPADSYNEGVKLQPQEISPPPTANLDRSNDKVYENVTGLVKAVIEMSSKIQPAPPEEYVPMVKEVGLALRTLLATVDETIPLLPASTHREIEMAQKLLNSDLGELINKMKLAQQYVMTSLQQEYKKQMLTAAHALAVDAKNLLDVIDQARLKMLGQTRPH
Assay [4] relates to Fibrinogen (Alexa647-labelled). Nature of the assay: fibrinogen binders on compound microarrays, profiling panel, artefact control for SMM control-protein annotation, biochemical, small-molecule microarray, 635/667 nm fluorescence (AID 1131).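 Also: z-score merges 667 nm fluorescence with per-spot signal-to-noise over triplicate slides.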 As to conditions: fibrinogen-A647 binding fluorescence, higher = more signal.
The target in assay [5] is Follistatin (Homo sapiens) (UniProt P19883). Nature of the assay: follistatin binders on small-molecule microarrays, primary screen, biochemical, small-molecule microarray, 635/667 nm fluorescence (AID 1132). As to conditions: FST binding, 635 nm fluorescence, higher = more signal.
Follistatin (Homo sapiens), sequence (P19883 whole entry, looked up): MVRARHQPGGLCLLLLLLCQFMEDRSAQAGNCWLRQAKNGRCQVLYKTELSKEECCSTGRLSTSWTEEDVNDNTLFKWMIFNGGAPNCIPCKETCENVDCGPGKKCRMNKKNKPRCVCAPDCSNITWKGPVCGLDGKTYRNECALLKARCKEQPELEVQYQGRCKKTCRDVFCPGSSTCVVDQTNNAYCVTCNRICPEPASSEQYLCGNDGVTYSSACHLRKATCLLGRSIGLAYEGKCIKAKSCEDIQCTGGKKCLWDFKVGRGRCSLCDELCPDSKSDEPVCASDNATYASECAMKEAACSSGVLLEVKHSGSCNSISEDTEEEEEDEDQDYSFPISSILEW
Assay [6] addresses Fibroblast growth factor 2 (Homo sapiens) (UniProt P09038). Briefly: FGF2 binders on small-molecule microarrays, primary screen, biochemical, small-molecule microarray, 635/667 nm fluorescence (AID 1133). As to conditions: small-molecule microarray binding, FGF2, fluorescence 635/667; higher = more signal.
Assay [7] in a line: mitochondrial membrane potential change in A549 cells, profiling panel, cell-based, JC-1 fluorescence, basal, 24 h, 100 nL (AID 1138).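 Also: A549 lung adenocarcinoma cells under basal conditions with no added stimulus; test concentration not given here.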 As to conditions: higher = more signal.
The subject of assay [8] is Lefty1. Nature of the assay: Lefty1 binders on small-molecule microarrays, primary screen, biochemical, small-molecule microarray, 635/667 nm fluorescence (AID 1139). The following applies: small-molecule microarray binding, fluorescence 635/667; higher = more signal.
Assay [9] relates to wheat germ agglutinin (Triticum aestivum), Alexa647-labelled. Briefly: wheat germ agglutinin binders on compound microarrays, profiling panel, artefact control for SMM control-protein annotation, biochemical, small-molecule microarray, 635/667 nm fluorescence (AID 1140).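 Also: score merges 667 nm feature emission with signal to noise over triplicate slides.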 As to conditions: WGA-A647 binding, 635 nm fluorescence, higher = more signal.
Assay [10] deals with Luciferin 4-monooxygenase (Photinus pyralis) (UniProt P08659). Nature of the assay: firefly luciferase enzyme inhibitors, primary screen, biochemical, luminescence, purified enzyme, 2006 set (AID 1141).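 Also: cell-free assay with purified firefly luciferase at 100 ng per well in PBS; test concentration not given here.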 As to conditions: SteadyGlo luminescence, 30 min; higher = more signal, called active from +8 up or from −8 down unless noted.
Luciferin 4-monooxygenase (Photinus pyralis), sequence (P08659 whole entry, looked up): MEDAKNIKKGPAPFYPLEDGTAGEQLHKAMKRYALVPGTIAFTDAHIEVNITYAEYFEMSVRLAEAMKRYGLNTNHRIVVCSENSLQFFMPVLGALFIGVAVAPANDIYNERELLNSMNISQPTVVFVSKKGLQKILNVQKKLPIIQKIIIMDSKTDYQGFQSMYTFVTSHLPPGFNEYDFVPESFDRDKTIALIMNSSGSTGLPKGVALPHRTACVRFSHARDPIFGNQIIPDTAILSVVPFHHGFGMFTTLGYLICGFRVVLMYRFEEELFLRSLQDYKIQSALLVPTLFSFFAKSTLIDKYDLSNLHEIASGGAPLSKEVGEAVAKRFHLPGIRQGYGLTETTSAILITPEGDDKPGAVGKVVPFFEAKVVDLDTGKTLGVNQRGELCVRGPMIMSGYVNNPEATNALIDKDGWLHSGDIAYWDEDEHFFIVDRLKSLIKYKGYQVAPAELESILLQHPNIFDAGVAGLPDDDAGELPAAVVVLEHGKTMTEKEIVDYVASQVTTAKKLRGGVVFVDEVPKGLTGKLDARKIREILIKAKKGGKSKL

Fibroblast growth factor 2 (Homo sapiens), sequence (P09038 whole entry, looked up): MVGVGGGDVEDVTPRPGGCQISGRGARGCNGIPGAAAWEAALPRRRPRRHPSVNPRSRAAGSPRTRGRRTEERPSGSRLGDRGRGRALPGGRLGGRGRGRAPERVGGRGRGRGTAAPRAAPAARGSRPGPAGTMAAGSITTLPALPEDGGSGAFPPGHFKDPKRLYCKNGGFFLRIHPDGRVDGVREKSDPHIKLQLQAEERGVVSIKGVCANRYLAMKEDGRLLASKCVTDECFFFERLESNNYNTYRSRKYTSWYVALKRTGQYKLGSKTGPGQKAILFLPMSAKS

For the compound `CCCC=C(CCC)[C@@H](NP(=O)(c1ccccc1)c1ccccc1)c1ccccc1`, the composite z-score in [1] is 0.0583; in [2], 1.03; in [3], 0.206; in [4], 0.819; in assay [5], 0.139; in assay [6], 0.407. Further, the composite z-score in [8] was found to be 0.169; in assay [9], 0.207. The z-score was 1.23 in assay [7] and 1.19 (inactive) in assay [10].
In the case of `C[C@@H]1OC=C2[C@@H](O)[C@H]3O[C@H]3C(=O)[C@]23[C@H]1[C@H]1C2=C([C@@H](O)[C@H]4O[C@H]4C2=O)[C@@H]3O[C@@H]1C`, the composite z-score in assay [1] is -0.317; in [2] it was -0.556; in assay [3], -0.171; in assay [4], -0.559; in [5], 0.0982; in assay [6], 0.0979. The composite z-score in assay [8] is 0.277; in assay [9], -0.351. Further, the z-score in assay [7] is 0.774; in [10], -0.563 (inactive).
Turning to `COC(=O)[C@@]1(Cc2ccc(F)cc2)[C@H]2c3cc(C(=O)N(C)C)[nH]c3C[C@H]2CN1C(=O)c1ccccc1`, the composite z-score was 1.8 in assay [1]; 0.733 in assay [2]; 0.745 in assay [3]; 0.817 in assay [4]; -0.252 in [5]; -0.0573 in [6]. Moreover, the values for the composite z-score in [8] and in assay [9] were -0.855 and 0.186, respectively. For the same compound, the results for the z-score in assay [7] and in [10] were 0.843 and -0.0137 [setting not given] (inactive), respectively.
As for `CCCc1cc2c(n1Cc1cccc(Cl)c1)C(C)C1CN(C(=O)c3ccccc3)C(C)(C(=O)OC)C21` (stereo not given), the composite z-score in [1] was 2.37; in assay [2], 1.23; in assay [3] it was 1.16; in assay [4], 0.989; in assay [5], -0.264; in assay [6], -1.1. The composite z-score was -0.763 in assay [8] and 1.44 in assay [9]. Also, the z-score in [7] was 1.95; in assay [10], 0.566 (inactive).
Regarding `COC(=O)[C@@]1(Cc2ccccc2)[C@H]2c3cc(C(=O)N(C)C)[nH]c3C[C@H]2CN1C(=O)c1ccccc1`, the composite z-score was 0.523 in assay [1]; -1.26 in [2]; -0.206 in assay [3]; -0.0736 in assay [4]; -0.426 in assay [5]; -0.387 in assay [6]. Moreover, the composite z-score in assay [8] was -1.29; in assay [9], -0.09. In addition, the z-score is 0.825 in assay [7] and 2.27 (inactive) in assay [10].
Regarding `c1ccc(-c2cc3c(nc2-c2ccccc2)CCNC3)cc1`, the composite z-score in assay [1] was -0.0778; in assay [2], -0.716; in [3] it was -0.0306; in [4], 0.357; in [5], -0.444; in assay [6], 0.0533. The composite z-score in [8] was 0.0391; in assay [9] it was 0.326. Moreover, the z-score in assay [7] is 0.631; in assay [10], -0.13 (inactive).
For `C[C@@H]1Cc2c(cnc3c2CN(C)CC3)CO1`, the composite z-score in assay [1] was -0.528; in assay [2] it was -0.336; in [3] it was 0.391; in assay [4] it was -0.383; in assay [5], 0.783; in assay [6], 0.664. Moreover, the composite z-score in assay [8] was 1.27; in assay [9], -0.23. Moreover, the z-score in assay [7] was 0.0621; in assay [10], -0.345 (inactive).
Take `CCOC(=O)[C@H]1CC=C2C(=O)Oc3ccccc3[C@@H]21`: the composite z-score in assay [1] was 2.35; in [2] it was -0.268; in assay [3], 0.374; in assay [4] it was -0.192; in assay [5] it was -0.628; in [6], -0.903. In addition, the composite z-score in assay [8] was -0.54; in [9], -0.351. The z-score in assay [7] is -0.955; in [10], 1.32 (inactive).
On to `CC1N(P(=O)(c2ccccc2)c2ccccc2)CC(O)(c2ccccc2)CC12CC2` (stereo not given), for which the composite z-score is 1.12 and 1.33 in assay [1]; 0.773 and 0.537 in assay [2]; 1.39 and 0.264 in assay [3]; -0.817 and 0.653 in assay [4]; -1.07 and -0.0739 in [5]; -1.02 and -0.642 in assay [6]. In addition, the composite z-score was -1.48 and -1.47 in assay [8]; -0.322 and 0.637 in assay [9]. In addition, the z-score is 0.158 and 0.776 in [7]; 2.42 (inactive) and 2.44 (inactive) in assay [10].
Regarding `C=C(CC1(C(C)NP(=O)(c2ccccc2)c2ccccc2)CC1)c1ccccc1` (stereo not given), the composite z-score in assay [1] was 2.95; in [2], 1.25; in assay [3], 0.788; in assay [4] it was 0.94; in [5] it was 0.3; in assay [6] it was -0.34. Moreover, the composite z-score in assay [8] worked out at 0.0368; in assay [9], 0.501. The z-score in [7] is -0.147; in [10], 2.67 (inactive).
`COC(=O)[C@H]1[C@@H](O)[C@@]2(O)c3c(OC)cc(OC)cc3O[C@@]2(c2ccc(OC)cc2)[C@@H]1c1ccccc1`: the composite z-score in [1] turned out to be 0.287; in assay [2] it was 0.741; in assay [3], 0.153; in [4], 0.323; in assay [5], 0.53; in assay [6], 0.4. For the same compound, the figures for the composite z-score in [8] and in assay [9] were 0.614 and 0.0623, respectively. Further, the results for the z-score in assay [7] and in assay [10] were 0.862 and -1.13 (inactive), respectively.
As to `CN1CCC(c2ccc(CO)cc2)=CC1C1CC1` (stereo not given), the composite z-score in assay [1] was -0.192; in [2], -0.855; in [3] it was 0.363; in assay [4] it was -0.0825; in assay [5] it was 0.231; in assay [6] it was 0.0573. Moreover, the composite z-score in assay [8] is 0.85; in assay [9], -0.0579. In addition, the z-score in [7] is 0.319; in assay [10], -0.866 (inactive).
`C=C(CC1(CNP(=O)(c2ccccc2)c2ccccc2)CC1)c1ccccc1`: the composite z-score is 0.679 in assay [1]; 0.626 in assay [2]; 0.0728 in assay [3]; 0.126 in [4]; -0.274 in assay [5]; -0.639 in assay [6]. The figures for the composite z-score in assay [8] and in [9] were -0.742 and 0.11, respectively. For the same compound, the z-score in [7] is 1.23; in assay [10], 2.19 (inactive).
As to `COc1cc2c(cc1O)C(C)N(C)CC2` (stereo not given), the composite z-score in assay [1] was -0.0259; in assay [2] it was -1.17; in [3], -0.45; in assay [4], -0.227; in [5], -0.114; in assay [6], 0.0683. Further, the composite z-score in [8] is -0.692; in assay [9], 0.0591. For the same compound, the z-score in assay [7] is 0.599; in [10], -1.06 (inactive).
For `CCCc1cc2c(n1CCO)C(C)C1CN(C(=O)c3ccccc3)C(C)(C(=O)OC)C21` (stereo not given), the composite z-score in assay [1] was 2.55; in [2] it was 1.14; in [3] it was 1.42; in assay [4] it was 0.64; in assay [5], -0.315; in [6] it was -0.634. For the same compound, the results for the composite z-score in assay [8] and in assay [9] were -0.875 and 1.25, respectively. Moreover, the z-score is 0.9 in assay [7] and 1.54 (inactive) in assay [10].
`O=P(c1ccccc1)(c1ccccc1)N1CC2(CC2)CC(O)(c2ccccc2)C1` (stereo not given): the composite z-score in assay [1] was 1.11; in assay [2], 0.805; in assay [3], 1.26; in assay [4], 0.77; in [5] it was -0.541; in [6] it was -0.955. For the same compound, the composite z-score in [8] is -1.17; in [9] it was 0.546. Besides, the z-score in [7] is 0.542; in [10], 2.44 (inactive).

Source of the values: PubChem BioAssay.
